The other results are listed elsewhere or left out. The hit rate among all sequences tested is not known here.
Biological target: furin, P09958
Assay: furin cleavage Z-score vs untreated control; higher = more cleavage, active = 3.5 or more, inactive = 1 or less, 8 variable residues between constant flanks
In short: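 Purified furin digested bead-held 8-mer peptide–cDNA fusions at 1:10 enzyme:substrate in 0.01 ml of 50 mM HEPES pH 7.5 with CaCl2 and NaCl for 7.5, 15 or 30 min. The cleavage Z-score compares sequencing counts of released DNA with furin-free reactions on a log scale, with lowess adjustment and median absolute deviation scaling.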

Chain of furin, P09958 (P09958 whole entry): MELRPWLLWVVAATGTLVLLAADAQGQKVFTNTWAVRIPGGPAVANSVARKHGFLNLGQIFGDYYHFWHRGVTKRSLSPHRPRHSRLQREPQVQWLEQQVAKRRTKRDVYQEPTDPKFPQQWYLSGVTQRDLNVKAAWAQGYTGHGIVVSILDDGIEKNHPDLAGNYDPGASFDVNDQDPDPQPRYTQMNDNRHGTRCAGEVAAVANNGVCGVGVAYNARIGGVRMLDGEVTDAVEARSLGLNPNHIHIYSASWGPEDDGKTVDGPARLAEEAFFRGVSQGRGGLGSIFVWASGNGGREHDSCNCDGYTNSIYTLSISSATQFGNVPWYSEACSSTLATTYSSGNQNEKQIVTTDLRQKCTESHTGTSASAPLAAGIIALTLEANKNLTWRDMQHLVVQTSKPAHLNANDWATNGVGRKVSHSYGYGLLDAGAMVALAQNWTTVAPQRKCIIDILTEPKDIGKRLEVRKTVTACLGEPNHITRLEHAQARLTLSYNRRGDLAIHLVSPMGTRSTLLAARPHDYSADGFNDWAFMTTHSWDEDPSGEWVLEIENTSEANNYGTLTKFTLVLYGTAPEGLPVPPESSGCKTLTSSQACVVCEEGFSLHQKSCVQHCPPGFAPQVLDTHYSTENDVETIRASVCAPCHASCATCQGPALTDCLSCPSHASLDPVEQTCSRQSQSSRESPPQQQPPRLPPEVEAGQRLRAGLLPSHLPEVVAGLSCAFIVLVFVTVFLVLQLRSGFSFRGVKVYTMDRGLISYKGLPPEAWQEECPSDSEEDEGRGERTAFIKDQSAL

Row | Sequence | furin cleavage Z-score (7.5 min) | furin cleavage Z-score (15 min) | furin cleavage Z-score (30 min)
1 | CAEVVVCCSMAGNASASA [HC2130] | 0.168 (inactive) | -0.257 (inactive) | -0.566 (inactive)
2 | CARIGRTARSAGNASASA [FS-559] | 14.2 (active) | 12.8 (active) | 11.2 (active)
3 | CALSSRHSRSAGNASASA [FS-688] | 7.04 (active) | 9.83 (active) | 7.06 (active)
4 | CAESGRENRSAGNASASA [FS-764] | 0.222 (inactive) | 0.598 (inactive) | -0.14 (inactive)
5 | CAVSGRRNRSAGNASASA [FS-1435] | 7.11 (active) | 8.52 (active) | 7.39 (active)
6 | CADVVTSTWVAGNASASA [HC2151] | 0.471 (inactive) | -0.0629 (inactive) | 0.991 (inactive)
7 | CALLGPADGMAGNASASA [HC666] | -0.849 (inactive) | -0.827 (inactive) | -0.909 (inactive)
8 | CATYVYNHLTAGNASASA [HC634] | -0.232 (inactive) | 0.658 (inactive) | 0.0846 (inactive)
9 | CAYEECSQHLAGNASASA [HC1669] | 1.21 | 0.943 (inactive) | 2.11
10 | CAEVVTSTWMAGNASASA [HC2246] | 1.57 | 0.473 (inactive) | 0.947 (inactive)
11 | CAQSSRQPRPAGNASASA [FS-141] | -0.311 (inactive) | -0.656 (inactive) | -0.417 (inactive)
12 | CAVSSRKSRWAGNASASA [FS-1501] | 3.21 | 3.75 (active) | 5.97 (active)
13 | CANSKRKSRPAGNASASA [FS-1145] | -2.35 (inactive) | 0.946 (inactive) | -1.84 (inactive)
14 | CAVSSRHRRAAGNASASA [FS-1106] | 12.3 (active) | 12.4 (active) | 10.3 (active)
15 | CAQSSRHRRAAGNASASA [FS-851] | 13.1 (active) | 12.7 (active) | 10.3 (active)
16 | CAQWQVLPCSAGNASASA [HC496] | -0.675 (inactive) | 0.494 (inactive) | 0.276 (inactive)
17 | CARTGVRTITAGNASASA [HC800] | -0.25 (inactive) | -0.718 (inactive) | -0.285 (inactive)
18 | CARRGPRLGVAGNASASA [HC180] | -0.669 (inactive) | -0.347 (inactive) | -0.923 (inactive)
19 | CAGRSRDLRGAGNASASA [FS-165] | -0.794 (inactive) | -0.817 (inactive) | -1.52 (inactive)
20 | CAREKREKIKAGNASASA [FS-2208] | -0.771 (inactive) | -0.626 (inactive) | 0.291 (inactive)
21 | CAREKRELRQAGNASASA [FS-2657] | 9.73 (active) | 13.3 (active) | 9.26 (active)
22 | CAGRSRELRQAGNASASA [FS-166] | 2.87 | 2.42 | 4.09 (active)

Row | Sequence | furin cleavage Z-score (7.5 min) | furin cleavage Z-score (15 min) | furin cleavage Z-score (30 min)
23 | CAENLVILNAAGNASASA [HC535] | -0.56 (inactive) | -1.45 (inactive) | 0.00797 (inactive)
24 | CALLQRKKKLAGNASASA [FS-823] | 0.0701 (inactive) | 0.355 (inactive) | -0.31 (inactive)
25 | CALIPRVRRAAGNASASA [FS-608] | 9.17 (active) | 10.3 (active) | 8.48 (active)
26 | CAADPRVRRAAGNASASA [FS-1298] | 10.1 (active) | 8.47 (active) | 8.31 (active)
27 | CAADPRTWRSAGNASASA [FS-741] | -0.983 (inactive) | 1.45 | -0.478 (inactive)
28 | CALLQRVRRAAGNASASA [FS-1360] | 3.77 (active) | 3.58 (active) | 3.76 (active)
29 | CAADARVCSCAGNASASA [HC524] | 0.17 (inactive) | -2.96 (inactive) | -3.71 (inactive)
30 | CAQKKRGGTAAGNASASA [WN2] | -0.625 (inactive) | -0.389 (inactive) | 0.122 (inactive)
31 | CAVNQRVRRAAGNASASA [FS-735] | 10 (active) | 8.42 (active) | 8.51 (active)
32 | CAAGVQEDAAAGNASASA [HC1534] | 0.273 (inactive) | -0.401 (inactive) | -1.13 (inactive)
33 | CAEKPCHRPSAGNASASA [HC2334] | -0.309 (inactive) | 0.292 (inactive) | 0.19 (inactive)
34 | CADRMEECSQAGNASASA [HC1813] | 0.635 (inactive) | -0.476 (inactive) | -0.0128 (inactive)
35 | CARSARSAPEAGNASASA [FS-2377] | 7.91 (active) | 9.89 (active) | 6.92 (active)
36 | CARWPRSDPEAGNASASA [FS-1807] | 2.83 | 2.73 | 4.21 (active)
37 | CARSARSVARAGNASASA [FS-3075] | 5.33 (active) | 7.5 (active) | 6.53 (active)
38 | CARSIKSVPEAGNASASA [FS-1927] | 0.273 (inactive) | -0.944 (inactive) | 0.475 (inactive)
39 | CARTWRSVPEAGNASASA [FS-2528] | 0.349 (inactive) | 0.625 (inactive) | 1.35
40 | CARWNRFAMIAGNASASA [FS-2200] | 0.704 (inactive) | -0.675 (inactive) | -0.478 (inactive)
41 | CASTWCSAHLAGNASASA [HC2508] | 0.983 (inactive) | 0.815 (inactive) | 0.802 (inactive)
42 | CAMILMTHFFAGNASASA [HC1582] | -0.371 (inactive) | -0.697 (inactive) | -2.29 (inactive)
43 | CAHCTTPCSGAGNASASA [HC1955] | -1.08 (inactive) | -1.68 (inactive) | 0.655 (inactive)
44 | CAEQVVCCSMAGNASASA [HC2142] | -0.416 (inactive) | -0.852 (inactive) | 2.1

Reference: the supplement of paper PMC3545927
